Here are results for 55 compounds from PubChem BioAssay AID598 (SRMLSC, 2007).

Among all 85,000 compounds or so, about 5,100 (6%) were called active. Shown is part of a subset that was picked to be rich in actives. Unmarked numbers belong to inactive results.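 The calls were made as follows: active = viability at or below 40%; inactive = viability above 40%.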

This assay is described as follows: proliferation blockers of H69AR lung cancer cells, primary screen, cell-based, human, 86K library (AID 598).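 Also: multidrug resistant small cell line overexpressing MRP-1 efflux transporter; 100% = mean luminescence of untreated control wells.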 The conditions noted are these: H69AR lung tumor viability, ATP luminescence, 72 h; at 10 µM; active compounds read low.
On to `CC(C)(C)C(=O)c1cnc(Nc2ccccc2)s1`, for which the viability is 55%. Turning to `CCOc1ccccc1C(=O)NC1CC2CCCC(C1)N2Cc1ccccc1` (stereo not given), the viability is 72.2%. Under `CC(=O)c1cc2c(cc1NC(=O)CN1CCCCCC1)OCO2` stands 79.5%. Consider `CCOC(=O)c1ccc2c(c1)nc(SCC(=O)NC(C)C)n2CC`, for which the viability is 84%. Under `O=C(Nc1cccc(NC(=O)c2ccco2)c1)c1cnccn1` stands 87.2%; under `CCN1C(=O)/C(=C\N2CCOCC2)SC1=S`, 86.2%. Consider `O=S(=O)(NCC1OCCc2ccccc21)c1ccccc1` (stereo not given), for which the viability is 87.1%. In the case of `CCN1CCCC1Cn1cnc2c([nH]c3cc(OC)ccc32)c1=O` (stereo not given), the viability is 79.9%.

Regarding `Cc1ccc(S(=O)(=O)NCCN2CCOCC2)cc1C`, the viability was 100%. Under `CCCCNC(=O)CSc1nc2n[nH]c(C)c2c(=N)n1-c1cccc(Cl)c1C` stands 15.5% (active); under `O=C1Nc2cc(Cl)c(Cl)cc2N(O)N1c1cc(Cl)cc(Cl)c1`, 102%; under `CCOC(=O)N1CCN(C(c2cccnc2)c2ccc3cccnc3c2O)CC1` (stereo not given), 35.2% (active). Then `Fc1ccc2nc(N3CCCCC3)sc2c1`, with 90%; and `COc1cccc2c1OCC1COc3c(c(=O)n(C)c(=O)n3C)C21` (stereo not given), with 94.9%. Then `CCCCCCC12CCC(C(=O)O)(CC1)CC2`, with 79.3%. Regarding `O=C(NCCC1=CCCCC1)C1CCN(Cc2cnn(-c3ccccc3)c2-n2cccc2)CC1`, the viability was 26% (active). For `Cc1cc(C)n(-c2cc(Oc3ccccc3)ncn2)n1`, the viability was 100%. On to `CCN1C(=O)C(CC(=O)Nc2cc(C)ccc2C)SC1=Nc1ccc(S(N)(=O)=O)cc1` (stereo not given), for which the viability was 97.3%.

Turning to `Cc1cc(C)c(NC(=O)CN2CCOCCOCCOCCOCC2)c(C)c1`, the viability was 97.2%. Then `Cc1cc(C)cc(N(CC(=O)N2CC=C(c3ccccc3)CC2)S(=O)(=O)c2c(C)noc2C)c1`, with 22.6% (active). Then `O=C(CC(NCCN1CCOCC1)C(=O)O)Nc1cccc(Cl)c1` (stereo not given), with 94.2%; and `Cc1cc(=O)oc2ccc(OCC(=O)O)cc12`, with 97.4%; and `O=C(CSc1c2c(nc3ccc(Cl)cc13)CCCC2)NCc1ccco1`, with 7.34% (active). For the compound `Nc1ccc(C(=O)OCC(=O)NC2CCCc3ccccc32)cc1[N+](=O)[O-]` (stereo not given), the viability is 63.4%. Then `OC(C#CCN1CCOCC1)(c1ccccc1)C1CCCCC1` (stereo not given), with 79.2%; and `Cc1cccc(N2CCN(C(=O)c3cnn4c(C(F)F)cc(-c5ccccc5)nc34)CC2)c1C`, with 28.9% (active); and `O=C(Nc1cccc(Cl)c1)Nc1nnc(-c2ccccc2)o1`, with 70.9%.

`CCCCC(=O)Nc1ccc(C(=O)NCCCn2ccnc2)cc1`: the viability was 7.32% (active).

Take `O=C(O)CCC(=O)NCc1ccc(C(=O)O)cc1`: the viability was 96%. For `COc1ccc(CC(=O)Nc2ccc(-c3nnc(-c4ccc(C)cc4)o3)cc2)cc1`, the viability was 2.28% (active).

For the compound `CCOc1ccc(Nc2oc(Cc3ccccc3)nc2C#N)cc1`, the viability is 78%.

For `CCCCn1c(SCC(=O)NCCc2ccc(OC)c(OC)c2)nc2c1c(=O)n(C)c(=O)n2C`, the viability is 86.6%.

Regarding `O=C(CCN1C(=O)c2ccccc2C1=O)Nc1cccc(F)c1`, the viability is 98.2%. Turning to `C1=C(CCNc2ncnc3c2cnn3-c2ccccc2)CCCC1`, the viability is 77%. As to `FC(F)(F)c1nnc2ccc(N3CCN(c4ccccc4)CC3)nn12`, the viability is 92.5%. For the compound `Fc1ccccc1/C=C1\CCCC2=C1Nc1ncnn1C2c1ccccc1F` (stereo not given), the viability was 1.53% (active). Under `CC(=O)Nc1ccc(S(=O)(=O)N2CCN(C(=O)c3ccccc3F)CC2)cc1` stands 85.2%. Turning to `Cc1nnc(NC(=O)CCCOc2ccccc2)s1`, the viability was 93.8%. Turning to `CCN(CC)S(=O)(=O)c1cccc(C(=O)NCC(=O)OCC(=O)NCc2ccccc2)c1`, the viability was 87.6%. Then `COc1cc2c(cc1OC)C(c1ccc(C)o1)CC(=O)N2` (stereo not given), with 85.8%; and `CCN(c1ccccc1)S(=O)(=O)c1cccc(C(=O)O)c1`, with 103%; and `CCCCc1nc2ccccc2c(=O)n1NC(=O)c1c(O)c2cccc3c2n(c1=O)CC3`, with 70.7%. Under `Cc1cccc(C(=O)Nc2ccccc2N2CCN(c3ccc(F)cc3)CC2)c1` stands 89.6%. As for `c1ccc(-n2ncc3c2ncn2c(C4CCCCC4)nnc32)cc1`, the viability is 105%.

With `COc1cccc(OCc2cc(/C=N/NC(=O)c3nc(Cl)c(Cl)c(N)c3Cl)ccc2OC)c1`, the viability was 19.7% (active). Then `Cn1nc(-c2ccc(Cl)cc2)c2cc(C(=O)NCc3ccco3)sc21`, with 68.1%; and `Cc1cc(Cl)c(S(=O)(=O)N(C)C)cc1OCC(N)=O`, with 96%; and `O=C(CSCc1ccc(Cl)cc1)N1CCCCC1`, with 93.6%. For `COc1ccccc1NC(=O)CSc1nnc(C)n1CC1CCCO1` (stereo not given), the viability was 113%.

With `Cc1ccc(OC(=O)c2ccccc2C(=O)OCC(F)(F)C(F)F)cc1`, the viability was 99.1%. Under `CC(C)n1c(C(O)c2ccccc2)nc2ccccc21` (stereo not given) stands 104%. Under `N#CCSc1nc2c(c(=O)n1Cc1ccccc1)C1(CCCC1)Cc1ccccc1-2` stands 80.7%; under `CCc1ccc(Nc2ncc3c(n2)CC(c2ccco2)CC3=O)cc1` (stereo not given), 26.3% (active). Then `O=C(c1ccccc1Oc1ccccc1)N1CCN(c2ccc(F)cc2)CC1`, with 100%. Consider `O=C(COc1ccc2ccccc2c1)N1CCN(C(=O)c2cccs2)CC1`, for which the viability is 74%.

For orientation: viability means a read-out of living cells in per cent, often relative to untreated cells.
